# SARS 3CLpro inh: SARS-CoV 3CLpro protease inhibitors, primary screen, biochemical, quenched FRET. Replicase polyprotein 1ab (Severe acute respiratory syndrome coronavirus), P0C6X7. recombinant SARS-CoV 3CLpro, quenched FRET peptide cleavage. inhibition, % at 6 µM. hit rate 0.14% among 290,000. AID 1706, 2009; in the data active means inhibition above about 12%
# PrPC surface inh: inhibitors of human cell surface prion protein PrPC, primary screen, cell-based, TR-FRET; inhibition, % at 13.8 µM; TR-FRET read-out; Major prion protein (Homo sapiens), P04156; AID 720596, 2013; hit rate 0.43% among 370,000; in the data active means inhibition above about 24%; further: 0% = median of the test wells and 100% = reference compound wells
# PrP UTR inh: inhibition of PrP 5' UTR reporter expression. cell-based PrP 5' UTR mRNA reporter, plate reader. inhibition, % (test concentration not listed). hit rate 0.35% among 340,000. AID 488862, 2010; in the data active means inhibition above about 52%; further: 0 = median of the neutral control wells
# Mtb hypoxia inh: PubChem AID 1159583; M. tuberculosis hypoxia-regulated fluorescent reporter, fluorescence; fluorescence inhibition, % (concentration not given with the values); hit rate 0.1% among 300,000; in the data active means fluorescence inhibition mostly above about 23%, no sharp cut-off; inactive means mostly below about 17%
# MazF activator: activators of E. coli MazEF toxin-antitoxin RNase, primary screen, biochemical, fluorescence, uHTS. FAM/BHQ RNA-DNA oligo cleavage fluorescence, 5 h. activation, % at 20 µM. hit rate 0.32% among 350,000. AID 504720, 2011; in the data active means activation above about 50%
# Target sequence (P0AE70 whole entry, looked up): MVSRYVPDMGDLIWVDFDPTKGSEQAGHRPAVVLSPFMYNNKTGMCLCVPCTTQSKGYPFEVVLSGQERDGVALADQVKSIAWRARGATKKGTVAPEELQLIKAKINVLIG
# VHR inh abs: VHR1 phosphatase inhibitors, primary screen, biochemical, absorbance, uHTS | hit rate 0.52% among 290,000 | Dual specificity protein phosphatase 3 (Homo sapiens), P51452 | inhibition, % at 13.3 µM | recombinant VHR phosphatase, pNPP absorbance; in the data active means inhibition above about 50%
# Target sequence (P51452 whole entry, looked up): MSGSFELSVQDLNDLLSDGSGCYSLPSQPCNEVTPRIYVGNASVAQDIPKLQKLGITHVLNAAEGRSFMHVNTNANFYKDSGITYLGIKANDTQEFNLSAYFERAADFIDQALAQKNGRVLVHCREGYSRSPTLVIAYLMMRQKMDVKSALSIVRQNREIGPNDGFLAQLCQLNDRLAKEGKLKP
# * = called active by the depositor; . = not tested or not shown. Hits are enriched below; roughly 1.5% of the tested compounds scored in any of these assays.
SMILES,SARS 3CLpro inh,PrPC surface inh,PrP UTR inh,Mtb hypoxia inh,MazF activator,VHR inh abs
Oc1c(C(Nc2nc3ccccc3s2)c2ccco2)ccc2cccnc12 (stereo unspecified),-3.4,24.8*,2.6,10.3,11.1,-12.4
COc1cccc(CN(C(=O)/C=C/c2ccc(Cl)cc2)C2CCS(=O)(=O)C2)c1 (stereo unspecified),-2.9,10.2,-33.5,15.9,3.7,50.6*
O=S1(=O)CCC(=NNc2ccccn2)c2cc(F)ccc21,.,.,.,3.4,.,.
O=C(O)C1=CC(c2ccccc2)CC(OCc2ccc(CO)cc2)O1 (stereo unspecified),.,.,.,18.7,.,.
O=C(Nc1nc2cc3c(cc2s1)OCO3)c1ccco1,1.7,1.7,52.5,-3.8,-5.3,-8.8
COc1ccccc1CNc1ncnc2cc(Cl)ccc12,0.4,4.8,-22.6,-0.1,4.1,41.0
CC(C)N(Cc1cnn(C)c1)C(=O)c1ccc(OC2CCN(Cc3ccccn3)CC2)cc1,3.4,-4.4,-17.9,3.6,13.5,56.8*
CC1CN(C(C)CO)C(=O)c2cc(NC(=O)CCC(F)(F)F)ccc2OC1CN(C)S(=O)(=O)c1ccc(Cl)cc1 (stereo unspecified),.,.,.,-8.6,.,.
COC(=O)c1nc(N)sc1C(C)C,-2.2,-0.7,-12.7,2.6,9.4,52.9*
O=C(N=c1ccn(-c2nc3ccccc3nc2NS(=O)(=O)c2ccccc2)cc1)c1cccs1,4.5,-5.5,-12.2,0.1,413.1*,2.9
Cc1cc(=O)[nH]c(CN2CCC(c3ccccc3)CC2)n1,3.6,7.8,-21.0,-10.9,-5.1,48.4
COc1ccc(C(=O)N/C(=C\c2cccc3ccccc23)C(=O)N2CCN(C)CC2)cc1OC,-0.2,-6.4,7.6,-3.6,7.6,5.6
O=Cc1coc2ccc3ccccc3c2c1=O,1.1,13.0,-14.8,13.0,-2.4,55.5*
Clc1ccc(CN2CCC3C=CCc4cccc(c43)C2)cc1 (stereo unspecified),.,.,.,2.3,.,.
Cc1ccc(O)c(NC(=O)c2cc([N+](=O)[O-])ccc2Cl)c1,4.4,-35.0,-1.8,-3.6,6.8,51.7*
CC1=CC2=NC(=O)/C(=C\c3ccc(-c4cccc(Cl)c4)o3)C(=N)N2O1,-5.1,0.4,-25.4,14.3,83.6*,15.2
CCOc1cc(C=NNc2nc(C)cc(=O)[nH]2)ccc1O,.,.,.,7.7,.,.
CCc1nc2ccccc2c(C(=O)OCC(=O)Nc2ccc(S(=O)(=O)N3CCOCC3)cc2)c1C,-1.6,0.6,-7.6,.,-6.3,35.3
O=[N+]([O-])c1ccc(N2CCCC2)c2ncccc12,3.2,-3.2,-15.3,23.8,101.4*,24.9
O=C(O)C1CC(=O)N(c2ccc(F)cc2)C1 (stereo unspecified),-1.9,-2.8,-26.5,13.7,6.2,10.9
Cc1ccc(Sc2ncccc2C=NO)cc1,.,.,.,8.4,.,.
Cc1ccc(Cl)cc1N1CCN(C(=O)c2ccc3c(c2)CCN3S(C)(=O)=O)CC1,-3.2,1.2,1.6,.,.,56.8*
Cc1ccc2oc(N=C(N)NC(=O)C3CC3)nc2c1,.,.,.,7.7,.,.
CCC1CCCCN1CCCNC(=O)c1cn(CC)c2ccc(S(=O)(=O)N(C)C3CCCCC3)cc2c1=O (stereo unspecified),-1.5,-15.9,-20.0,-6.6,18.1,51.2*
Cn1c(=O)c2[nH]c(-c3ccccc3Cl)c(O)c2n(C)c1=O,4.0,-0.6,-48.2,0.8,908.6*,-7.4
SMILES,SARS 3CLpro inh,PrPC surface inh,PrP UTR inh,Mtb hypoxia inh,MazF activator,VHR inh abs
O=C1CCCN1CCCN=c1c([N+](=O)[O-])nn(-c2ccc(Cl)cc2)n1O,0.3,-34.4,-41.6,45.6*,-4.6,13.4
CCn1nc(C)c(CN2CCC(Oc3ccc(C(=O)N4CCCC4)cc3)CC2)c1C,-1.9,4.0,-10.0,6.4,6.3,56.8*
O=[N+]([O-])c1c(NCCCO)cc(Sc2nc3ccccc3s2)c2nonc12,3.4,.,-15.7,20.8,113.8*,1.8
O=c1nc(N2CCOCC2)nc(NN=Cc2ccc3c(c2)OCO3)[nH]1,.,.,.,-8.0,.,.
CC(C)CC(NC(=O)OC(C)(C)C)c1cn(C(CCCCNC(=O)OC(C)(C)C)C(=O)N2CCN(C(=O)OC(C)(C)C)CC2)nn1 (stereo unspecified),.,.,.,1.4,.,.
CCCCn1c(=O)[nH]c(=O)c2c1nc(-c1ccc(OC(F)F)c(OC)c1)n2C,0.7,-0.8,8.9,1.5,71.4*,27.7
CN1c2ccccc2Sc2cc(N)ccc21,4.4,1.5,-11.2,.,5.3,55.0*
COc1ccccc1-n1c(=O)[nH]c2c(C(N)=O)nc(C3CCCCC3)nc21,1.4,-2.7,-9.2,7.6,8.8,20.8
Nc1nnc(-c2cc3c(ccc4ccccc43)oc2=O)s1,-1.3,.,.,-6.0,.,53.7*
CC(C)(C)OC(=O)C(Cc1ccccc1)NC(=O)c1nc[nH]c1C(=O)NC1CCNCC1 (stereo unspecified),.,.,.,7.3,.,.
O=C(N/N=C\c1ccc(-c2ccc([N+](=O)[O-])cc2)o1)c1ccc2c(c1)OCO2,5.7,-6.2,-13.9,.,86.3*,-18.5
Cc1cc(C(C)C)n2c(nc3ccccc32)c1C#N,3.5,.,.,12.6,.,13.9
COc1ccc(S(=O)(=O)N2CCOCC2)cc1N=Nc1sc(N)nc1-c1ccccc1,1.9,-10.7,-3.0,19.0,8.1,55.6*
Cc1ccccc1C(=O)/C(C#N)=N/Nc1c(C)n(C)n(-c2ccccc2)c1=O,3.9,23.4,1.6,2.5,5.2,51.3*
Oc1ccccc1C=NNc1ccnc(SCc2ccccc2)n1,.,.,.,-9.5,.,.
OCC1OC(OC2C(CO)O[C@@](O)(CO)C2O)C(O)C(O)C1O (stereo partly specified),.,.,.,7.4,.,.
CCOc1ccc(-c2c(C(=O)NN=Cc3ccc(OC)cc3)nnn2-c2nonc2N)cc1,.,.,.,0.4,.,.
CC(/C=C1\SC(=S)N(c2ccc(C(=O)O)cc2)C1=O)=C\c1ccccc1,0.0,0.9,-30.5,.,-22.3,52.8*
O=C(O)CN1C(=O)/C(=C\c2cc(Br)ccc2OCc2ccc(Cl)cc2)SC1=S,5.4,0.9,-21.7,13.4,-10.9,57.3*
COc1cc(-c2noc(C)c2C#Cc2ccccn2)cc(OC)c1OC,-4.1,14.6,17.5,11.0,-4.0,36.0
O=C(N/N=C/c1cccc([N+](=O)[O-])c1)c1cc(-c2ccc3c(c2)OCO3)n[nH]1,-0.8,2.2,-6.4,.,-8.2,51.4*
CC(CCc1ccccc1)NC(=O)C=Cc1ccc(Cl)cc1 (stereo unspecified),.,.,.,3.9,.,.
Nc1nnc(CC(=O)NN=Cc2cccc([N+](=O)[O-])c2)s1,.,.,.,2.1,.,.
CC(C)[C@@H]1Cc2[nH]c(=S)[nH]c(=O)c2[C@H](C)O1,.,2.4,.,.,.,.
CC(NC(=S)Nc1ccc(OC(F)F)c(Cl)c1)C(C)(C)C (stereo unspecified),1.8,2.4,-10.6,27.8*,2.8,-4.0
ON=C1CCCc2oc3c(c21)CCCC3,.,.,.,7.5,.,.

# Screening data (PubChem BioAssay)
